Assay results from PubChem BioAssay (NCI).
The panel holds about 83,000 compounds, 20% with a hit somewhere; the sample as a whole holds those more often.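 Results are percent growth after 48 hours of single-concentration exposure. 100 means growth as in untreated cells, lower positive values show inhibition; negative values down to -100 show cell death.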 Calls of active or inactive are those of the source. The calls were made as follows: active = growth percent below 10; inactive = the rest.

Tests used:
Assay in all cases: NCI-60 one-dose screen, 48 h (100 = growth as untreated, 0 = no growth, -100 = all killed)
Conditions in all cases: 10 µM unless noted
HCT-15 colon = system: HCT-15 colon
HT29 colon = system: HT29 colon
SNB-75 CNS = system: SNB-75 CNS
SNB-19 CNS = system: SNB-19 CNS
U251 CNS = system: U251 CNS
PC-3 prostate = system: PC-3 prostate
SK-MEL-5 melanoma = system: SK-MEL-5 melanoma
UACC-62 melanoma = system: UACC-62 melanoma
LOX IMVI melanoma = system: LOX IMVI melanoma
SK-MEL-28 melanoma = system: SK-MEL-28 melanoma
EKVX NSCLC = system: EKVX NSCLC
SN12C renal = system: SN12C renal
UO-31 renal = system: UO-31 renal
TK-10 renal = system: TK-10 renal
ACHN renal = system: ACHN renal
CAKI-1 renal = system: CAKI-1 renal
CCRF-CEM leukemia = system: CCRF-CEM leukemia
MOLT-4 leukemia = system: MOLT-4 leukemia
SK-MEL-2 melanoma = system: SK-MEL-2 melanoma
A498 renal = system: A498 renal

Measured: growth

N#C/C(=C\c1ccc(Cl)cc1)n1nnc2cc(F)c(F)cc21
active: HCT-15 colon 2% | HT29 colon 9.95% | SK-MEL-5 melanoma 8.38% | LOX IMVI melanoma -63.5% | SN12C renal 8.61% | UO-31 renal -17.5% | ACHN renal 9.15% | CCRF-CEM leukemia -8.83% | MOLT-4 leukemia 1.3%
inactive: SNB-75 CNS 15.9% | SNB-19 CNS 34.5% | U251 CNS 18.1% | PC-3 prostate 30.9% | UACC-62 melanoma 21% | SK-MEL-28 melanoma 29.6% | EKVX NSCLC 59.3% | TK-10 renal 16.9% | CAKI-1 renal 18%

CN1CCC(=C(c2ccccc2)c2ccccc2)C(c2ccccc2)C1 (centres undefined)
inactive: HCT-15 colon 82.5% | HT29 colon 82.9% | SNB-75 CNS 88% | SNB-19 CNS 95.5% | U251 CNS 93.3% | PC-3 prostate 93.6% | SK-MEL-5 melanoma 101% | UACC-62 melanoma 97.1% | LOX IMVI melanoma 86% | SK-MEL-28 melanoma 110% | SK-MEL-2 melanoma 102% | SN12C renal 99.4% | UO-31 renal 84.9% | TK-10 renal 96.2% | ACHN renal 93.1% | CAKI-1 renal 66.4% | CCRF-CEM leukemia 105% | MOLT-4 leukemia 92.1%

COc1ccc(NC(N)=NCCCOc2ccc(F)cc2)cc1
inactive: HCT-15 colon 92.2% | HT29 colon 36.6% | SNB-75 CNS 81.9% | SNB-19 CNS 81.5% | U251 CNS 85.7% | PC-3 prostate 66.8% | SK-MEL-5 melanoma 28% | UACC-62 melanoma 87.8% | LOX IMVI melanoma 89.8% | SK-MEL-28 melanoma 88.5% | EKVX NSCLC 69% | SN12C renal 80.5% | UO-31 renal 86.7% | TK-10 renal 87.3% | ACHN renal 89.3% | CAKI-1 renal 94% | CCRF-CEM leukemia 82.9% | MOLT-4 leukemia 61%

COC(=O)C(CC=O)C(=O)C(=O)Nc1cccc(C(F)(F)F)c1 (centres undefined)
inactive: HCT-15 colon 108% | HT29 colon 99.1% | SNB-75 CNS 92.8% | SNB-19 CNS 102% | U251 CNS 79.2% | PC-3 prostate 95.7% | SK-MEL-5 melanoma 99.9% | UACC-62 melanoma 89.7% | LOX IMVI melanoma 85.9% | SK-MEL-28 melanoma 120% | EKVX NSCLC 92.1% | SN12C renal 92.2% | UO-31 renal 86.6% | TK-10 renal 102% | ACHN renal 105% | CAKI-1 renal 97.7% | A498 renal 83.4%

COc1cc(/C=C/c2cc(O)c(C(C)=O)c(O)c2)cc2c1O[C@]1(C)CC[C@@H](O)C(C)(C)[C@H]1C2
inactive: HCT-15 colon 42.8% | HT29 colon 34.9% | SNB-19 CNS 56.4% | U251 CNS 36.1% | PC-3 prostate 45.2% | SK-MEL-5 melanoma 65.2% | UACC-62 melanoma 38.7% | LOX IMVI melanoma 35.1% | SK-MEL-28 melanoma 51.4% | SK-MEL-2 melanoma 31.4% | SN12C renal 82.5% | UO-31 renal 29.7% | TK-10 renal 94.7% | ACHN renal 65% | CAKI-1 renal 45% | CCRF-CEM leukemia 37.6% | MOLT-4 leukemia 20.2%
active: SNB-75 CNS 7.67%

CC1(C)c2[nH]c3ccccc3c2C[C@]2(C)[C@H]3C(=O)C=C4[C@@H]5C[C@@](C)(C(N)=O)CC[C@]5(C)CC[C@@]4(C)[C@]3(C)CC[C@@H]12
inactive: HCT-15 colon 65.8% | HT29 colon 56.3% | SNB-75 CNS 89.3% | SNB-19 CNS 78.6% | U251 CNS 70.4% | PC-3 prostate 42.1% | SK-MEL-5 melanoma 72% | UACC-62 melanoma 70.6% | LOX IMVI melanoma 83% | SK-MEL-28 melanoma 93.3% | EKVX NSCLC 68.4% | SN12C renal 72% | UO-31 renal 42.6% | TK-10 renal 70.5% | ACHN renal 76.7% | CAKI-1 renal 82.8% | CCRF-CEM leukemia 66.7% | MOLT-4 leukemia 32.6%

COc1cc2nc(-c3ccc(C(F)(F)F)cc3)cc(OCCCN3CCOCC3)c2cc1OC
active: HCT-15 colon 7.76% | SNB-75 CNS -9.47% | SK-MEL-5 melanoma -33.1% | UACC-62 melanoma -26.1% | LOX IMVI melanoma -82.1% | CAKI-1 renal -13.1%
inactive: HT29 colon 17.4% | SNB-19 CNS 61% | U251 CNS 42.6% | PC-3 prostate 42.1% | SK-MEL-28 melanoma 42.1% | SK-MEL-2 melanoma 47.4% | SN12C renal 41.3% | UO-31 renal 33% | TK-10 renal 96.6% | ACHN renal 34.3% | CCRF-CEM leukemia 37.5% | MOLT-4 leukemia 44.9%

O=S(=O)(NCCCNc1nccc(-c2c(-c3cccc(F)c3)nc3sccn23)n1)c1cccc(F)c1
active: UACC-62 melanoma 6.36% | MOLT-4 leukemia 9.94%
inactive: HCT-15 colon 22.6% | HT29 colon 30.6% | SNB-75 CNS 88.6% | SNB-19 CNS 76.8% | U251 CNS 70% | PC-3 prostate 27.1% | SK-MEL-5 melanoma 13.5% | LOX IMVI melanoma 39% | SK-MEL-28 melanoma 68.3% | EKVX NSCLC 52.4% | SN12C renal 56.3% | UO-31 renal 28.2% | TK-10 renal 72.3% | ACHN renal 42.5% | CAKI-1 renal 41.5% | CCRF-CEM leukemia 24.7%

CCOC(=O)c1cc(C(=O)c2ccc(Br)cc2)n2ccc(/C=C/c3cc[n+](CC(=O)c4ccc(OC)cc4)cc3)cc12
inactive: HCT-15 colon 70.7% | HT29 colon 34.3% | SNB-75 CNS 93.7% | SNB-19 CNS 89.1% | U251 CNS 101% | PC-3 prostate 83.8% | SK-MEL-5 melanoma 95.3% | UACC-62 melanoma 92.7% | LOX IMVI melanoma 81% | SK-MEL-28 melanoma 106% | EKVX NSCLC 95.3% | SN12C renal 78% | UO-31 renal 77.6% | TK-10 renal 116% | ACHN renal 93.6% | CAKI-1 renal 93.2% | A498 renal 92% | MOLT-4 leukemia 68.3%
active: CCRF-CEM leukemia -23.7%

COc1ccc(-c2cnc3c(-c4cccc5ncccc45)cnn3c2)cc1
inactive: HCT-15 colon 71.6% | HT29 colon 43.5% | U251 CNS 16.3% | PC-3 prostate 50.6% | SK-MEL-5 melanoma 22.3% | UACC-62 melanoma 54.2% | LOX IMVI melanoma 72.4% | SK-MEL-28 melanoma 58.1% | EKVX NSCLC 80% | SN12C renal 37.8% | UO-31 renal 55.4% | TK-10 renal 61.7% | CAKI-1 renal 32.2% | A498 renal 16.1% | CCRF-CEM leukemia 98.4%
active: SNB-75 CNS -13.1% | SNB-19 CNS 5.29% | ACHN renal 7.66%

Cn1ccnc1C(=O)/C=C/c1ccc(CC(=O)NC2CCCCC2)cc1
active: SNB-75 CNS 3.39%
inactive: HCT-15 colon 33.1% | HT29 colon 15.3% | SNB-19 CNS 46.2% | U251 CNS 31.4% | PC-3 prostate 59.7% | SK-MEL-5 melanoma 71.3% | UACC-62 melanoma 73.4% | LOX IMVI melanoma 44.5% | SK-MEL-28 melanoma 92.3% | SK-MEL-2 melanoma 108% | SN12C renal 61.2% | UO-31 renal 60.4% | TK-10 renal 94.8% | ACHN renal 81.3% | CAKI-1 renal 66.9% | CCRF-CEM leukemia 33.5% | MOLT-4 leukemia 67.7%

CN1C(=O)NC(c2ccc3c(c2)OCO3)C=C1c1ccccc1 (centres undefined)
inactive: HCT-15 colon 77.8% | HT29 colon 84.2% | SNB-75 CNS 80.2% | SNB-19 CNS 92.5% | U251 CNS 72% | PC-3 prostate 102% | SK-MEL-5 melanoma 99% | UACC-62 melanoma 89.8% | LOX IMVI melanoma 96.5% | SK-MEL-28 melanoma 106% | SK-MEL-2 melanoma 100% | SN12C renal 89% | UO-31 renal 64.7% | TK-10 renal 85% | ACHN renal 105% | CAKI-1 renal 82.8% | CCRF-CEM leukemia 87.2% | MOLT-4 leukemia 94.3%

CCNC(=O)Oc1ccc(/C(=C(\C)c2ccccc2)c2ccc(OCCN3CCCCC3)cc2)cc1
active: HT29 colon -13.8%
inactive: HCT-15 colon 17% | SNB-75 CNS 84.7% | SNB-19 CNS 79.4% | U251 CNS 48.6% | PC-3 prostate 49.7% | SK-MEL-5 melanoma 62.5% | UACC-62 melanoma 52.4% | LOX IMVI melanoma 57.3% | SK-MEL-28 melanoma 47.2% | SK-MEL-2 melanoma 82.8% | SN12C renal 65.2% | UO-31 renal 41.2% | TK-10 renal 83.3% | ACHN renal 84.2% | CAKI-1 renal 38.5% | CCRF-CEM leukemia 72.7% | MOLT-4 leukemia 51%

O=C(/C=C(O)/C=C/c1ccc(SC(F)(F)F)cc1)/C=C/c1ccc(SC(F)(F)F)cc1
inactive: HCT-15 colon 88.5% | HT29 colon 83.2% | SNB-75 CNS 115% | SNB-19 CNS 90.3% | U251 CNS 66.5% | PC-3 prostate 81% | SK-MEL-5 melanoma 91.4% | UACC-62 melanoma 75.9% | LOX IMVI melanoma 72% | SK-MEL-28 melanoma 100% | EKVX NSCLC 111% | SN12C renal 94.2% | UO-31 renal 73.1% | TK-10 renal 101% | ACHN renal 102% | CAKI-1 renal 96% | CCRF-CEM leukemia 60.7% | MOLT-4 leukemia 76.1%

N/C(=N\C(N)=N\c1nc2ccccc2s1)c1ccnc(Br)c1
inactive: HCT-15 colon 19.6% | HT29 colon 10.2% | SNB-19 CNS 39.1% | U251 CNS 26.3% | PC-3 prostate 35.3% | SK-MEL-5 melanoma 27.1% | UACC-62 melanoma 27.7% | LOX IMVI melanoma 33.8% | SK-MEL-28 melanoma 57.2% | SN12C renal 40.5% | UO-31 renal 33.1% | TK-10 renal 82.2% | ACHN renal 27.6% | CAKI-1 renal 25.4% | CCRF-CEM leukemia 21.3% | MOLT-4 leukemia 34%
active: SNB-75 CNS -13.2% | SK-MEL-2 melanoma 7.48%

CCOC(=O)CC1CSC(N/N=C/c2ccc(-n3cccn3)cc2)=N1 (centres undefined)
inactive: HCT-15 colon 104% | HT29 colon 99.3% | SNB-75 CNS 101% | SNB-19 CNS 98.9% | U251 CNS 96.9% | PC-3 prostate 99.6% | SK-MEL-5 melanoma 98.1% | UACC-62 melanoma 92.5% | LOX IMVI melanoma 97.4% | SK-MEL-28 melanoma 111% | EKVX NSCLC 108% | SN12C renal 100% | UO-31 renal 90.9% | TK-10 renal 108% | ACHN renal 109% | CAKI-1 renal 102% | A498 renal 97.8% | CCRF-CEM leukemia 94.1% | MOLT-4 leukemia 97.3%
